This experiment concerns the target human Retinoid X Receptor beta (RXRb), RXRB (gene 6257) (UniProt P28702). The experiment is described as follows: ATG_hRXRb_EcoTox2: Attagene TRANS-FACTORIAL EcoTox-2 HepG2 Assay for human Retinoid X Receptor beta (RXRb). Here is the method:
ATG_EcoTox2 is a cell-based, multiplexed assay created by modifying the existing Attagene TRANS-FACTORIAL system to include a panel of nuclear receptors from some or all the following species: human (Homo sapiens), african clawed frog (Xenopus laevis), rainbow trout (Oncorhynchus mykiss), japanese medaka (Oryzias latipes), and zebrafish (Danio rerio). The ECOTOX2-FACTORIAL format uses HepG2, a human liver cell line, with measurements taken at 24 hours after chemical dosing in a 24-well plate. ATG_hRXRb_EcoTox2 is one of 29 assay components calculated in the ATG_EcoTox2 assay. It is designed to make measurements of mRNA induction, a form of inducible reporter, as detected with fluorescence intensity signals by Reverse transcription polymerase chain reaction (RT-PCR) and Capillary electrophoresis technology.The assay endpoint ATG_hRXRb_EcoTox2 was analyzed in the positive analysis fitting direction relative to DMSO as the negative control and baseline of activity. Using a type of inducible reporter, measures of mRNA for gain-of-signal activity can be used to understand the reporter gene at the transcription factor-level as they relate to the gene RXRb. Furthermore, this assay endpoint can be referred to as a primary readout, because this assay has produced multiple assay endpoints where this one serves a reporter gene function. To generalize the intended target to other relatable targets, this assay endpoint is annotated to the nuclear receptor intended target family, where the subfamily is non-steroidal.
Human liver HepG2 cells are transiently transfected with multiple reporter transcription units (MRTUs) in 6-well plates using FuGene 6 reagent (Roche; 3 ml FuGene/1 mg DNA). The MRTU constructs are regulated by a cis-regulating element (promoter). Each RTU expresses a GAL4-UAS that regulates the transcription of a nearby target reporter gene sequence. A major difference between the CIS and TRANS system is that in CIS activities of endogenous TFs are measured, whereas the TRANS assay evaluates changes in activities of exogenous, chimeric NR-Gal4 proteins. […] At the end of 24 hour incubation, total RNA was isolated using TriZol reagent (Invitrogen). The isolated RNA is then reverse-transcribed using oligo(dT) primer and Mo-MLV reverse transcriptase (Invitrogen) with DNAse I (Ambion) treatment for 30 min. The one-tenth of the produced cDNA was amplified by PCR using Taq DNA polymerase (Invitrogen) and two reporter sequence-specific primers. The PCR products were fluorescently labeled by primer extension with 6-arboxyfluorescein (6-FAM) 5'-labeled reporter sequence-specific primer (2 min at 95 C, 20 s at 68 C and 10 min at 72 C) and these products were digested with 5U of HpaI (New England Biolabs) for 2h at 37 C. The fragments were purified using Qiaquick PCR columns (Qiagen), analyzed on an ABI 3130xL genetic analyzer (Applied Biosystems) with peak positions identified by using a set of X-rhodamine (ROX)-labeled MapMarker1000 molecular weight standards (BioVentures). The raw capillary electrophoresis data was processed using Attagraph software (Attagene).

Records with an inconclusive call do not appear. Activity calls are given as the source filed them. Rule for the calls: active = hit-call score of the fitted dose curve at least 0.9, where 1 is the maximum; inconclusive = response in the unintended direction; inactive = score below 0.9.

Chain of human Retinoid X Receptor beta (RXRb), RXRB (gene 6257) (P28702 whole entry, looked up): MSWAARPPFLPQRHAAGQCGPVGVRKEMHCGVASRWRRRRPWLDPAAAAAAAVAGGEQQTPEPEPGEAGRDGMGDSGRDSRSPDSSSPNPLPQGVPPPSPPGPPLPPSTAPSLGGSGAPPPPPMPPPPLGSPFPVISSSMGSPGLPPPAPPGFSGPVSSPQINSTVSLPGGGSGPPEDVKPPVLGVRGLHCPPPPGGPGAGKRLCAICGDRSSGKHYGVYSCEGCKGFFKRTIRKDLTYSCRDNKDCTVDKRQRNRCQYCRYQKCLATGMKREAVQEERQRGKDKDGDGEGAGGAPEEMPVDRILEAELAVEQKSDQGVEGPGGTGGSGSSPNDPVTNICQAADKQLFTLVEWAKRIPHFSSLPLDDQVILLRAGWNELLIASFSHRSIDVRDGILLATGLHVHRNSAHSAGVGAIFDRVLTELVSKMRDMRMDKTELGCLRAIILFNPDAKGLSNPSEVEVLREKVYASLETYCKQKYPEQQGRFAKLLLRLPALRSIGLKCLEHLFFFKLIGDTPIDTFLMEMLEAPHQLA

Take `CC(C)(Oc1ccc(Cl)cc1)C(=O)O`: the outcome was inactive. Still for that read-out and setting: the same measure for `CC(C)(Oc1ccc(CCNC(=O)c2ccc(Cl)cc2)cc1)C(=O)O`: “inactive”; for `CC(c1cc2ccccc2s1)N(O)C(N)=O` (centres undefined): “inactive”. By AC50 is commonly meant the concentration at which the activity in the assay is half-maximal. In the case of `Cc1ccc(C)c(OCCCC(C)(C)C(=O)O)c1`, the AC50 was 18.6 µM (active). `CC(C)OC(=O)C(C)(C)Oc1ccc(C(=O)c2ccc(Cl)cc2)cc1`: the result was inactive.

As for `CC(C)(Oc1ccc(C2CC2(Cl)Cl)cc1)C(=O)O` (centres undefined), the call was inactive.

`C[C@]12C=CC(=O)C=C1CC[C@@H]1[C@@H]2C(=O)C[C@@]2(C)[C@H]1CC[C@]2(O)C(=O)CO`: the outcome was inactive. Still for that read-out and setting: the same measure for `C[C@@H]1C[C@H]2[C@@H]3CCC4=CC(=O)C=C[C@]4(C)[C@@]3(F)[C@@H](O)C[C@]2(C)[C@@]1(O)C(=O)COP(=O)(O)O`: “inactive”. As to `CN(CCOc1ccc(CC2SC(=O)NC2=O)cc1)c1ccccn1` (centres undefined), the AC50 was 13 µM (active).

For the origin of these results see PubChem BioAssay AID2284354 (EPA ToxCast).
